Test: qHTS profiling of inhibitors of Plasmodium falciparum (DD2) proliferation (acoustic dispense)
Details: P. falciparum Dd2 in erythrocytes, SYBR Green DNA, 72 h; at 49.8 µM (top of the series) unless noted
`O=C(Nc1cn[nH]c1-c1nc2ccc(CN3CCOCC3)cc2[nH]1)NC1CC1` gave a parasite growth, lower = inhibition of 0.452%. With `COCCn1c2c([n+](Cc3cnccn3)c1C)C(=O)c1ccccc1C2=O` the parasite growth, lower = inhibition was -0.378%. `CN([C@@H](Cc1ccc(OS(=O)(=O)c2cccc3cnccc23)cc1)C(=O)N1CCN(c2ccccc2)CC1)S(=O)(=O)c1cccc2cnccc12` gave a parasite growth, lower = inhibition of 0.489%. For `Cn1cc(CNCC2CCN(c3ncc(C(=O)NO)cn3)CC2)c2ccccc21`, the parasite growth, lower = inhibition was 0.158%. `Cn1c2ccccc2c2c3c(c4c5ccccc5n(CCC#N)c4c21)CNC3=O` showed a parasite growth, lower = inhibition of 70.2%. Compound `Nc1ccc(-c2ccc3ncc4ccc(=O)n(-c5cccc(C(F)(F)F)c5)c4c3c2)cn1` has a parasite growth, lower = inhibition of -0.538%. Compound `Cn1c(=O)n(-c2ccc(C(C)(C)C#N)cc2)c2c3cc(-c4cnc5ccccc5c4)ccc3ncc21` has a parasite growth, lower = inhibition of 1%. Compound `COc1cc2nc(N3CCCN(C)CC3)nc(NC3CCN(Cc4ccccc4)CC3)c2cc1OC` has a parasite growth, lower = inhibition of -0.574%. For `CC(=O)Nc1nc(C)c(-c2ccc(Cl)c(S(=O)(=O)NCCO)c2)s1`, the parasite growth, lower = inhibition was -0.252%. Work on `CC1(CN2CCC(n3c(=O)[nH]c4ccccc43)CC2)OCc2ccccc2-n2cccc21` (centres undefined) yielded a parasite growth, lower = inhibition of 12.6%. For `CC[C@H]1OC(=O)[C@H](C)C(=O)[C@H](C)[C@@H](O[C@H]2O[C@H](C)C[C@H](N(C)C)[C@@H]2O)[C@](C)(OC)C[C@@H](C)C(=O)[C@H](C)[C@H]2N(CCCCn3cnc(-c4cccnc4)c3)C(=O)O[C@]12C`, the parasite growth, lower = inhibition was 4.52%. In the case of `CC[C@H]1CN2CCc3cc(OC)c(OC)cc3[C@H]2C[C@@H]1C[C@@H]1NCCc2cc(OC)c(OC)cc21`, the parasite growth, lower = inhibition is reported as 0.111%. Compound `NC1CCC(Nc2nc(Nc3ccc(C(=O)N4CCCCC4)cc3)c3ncn(-c4cccc(F)c4)c3n2)CC1` (centres undefined) has a parasite growth, lower = inhibition of -0.359%. For `Cc1ccc([N+](=O)[O-])cc1S(=O)(=O)N(C)N=Cc1cnc2ccc(Br)cn12`, the parasite growth, lower = inhibition was 6.06%.

Source: PubChem BioAssay AID743365 (National Center for Advancing Translational Sciences (NCATS), 2014)
